Rows were chosen to be rich in hits. Some 1.4% of all compounds tested hit in one or more screens of this group.
S-ASM inh: human S-ASM enzyme inhibition; P17405; placental ASM, HMU-PC fluorogenic substrate, 60 min; Potency, µM (titrated, usually from 57.5 µM), usual class: inhibitors; hit rate 0.006% among 340,000; AID 504937
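Fluorescence read-out (Ex 386 nm, Em 447 nm) after stopping the reaction at pH 10. Enzyme: ASM from human placenta; substrate HMU-PC0, 9 uM final; 60 min, 37 °C. Compound preincubation 10 min, ambient temperature.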
ALOX12 inh: ALOX12 (human) lipoxygenase inhibition; P18054; hit rate 1.1% among 580,000; Potency, µM (highest dose often 108 µM), hits mostly inhibitors; purified 12hLO, xylenol orange hydroperoxide absorbance
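Purified human 12hLO at 150 nM in 25 mM Hepes, 0.01% Triton X-100, pH 7.0, preincubated 15 min at room temperature with compound. Reaction started with 40 uM arachidonic acid, 30 min at room temperature. Hydroperoxide measured by Fe-xylenol orange, 573/405 nm absorbance ratio.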
pAkt inh: blocks phosphorylation of Akt; Neuro2A IGF-stimulated pAkt S473 HTRF, 20 min; active compounds read low; activity change, % for hits at 50 µM; hit rate 0.32% among 360,000; in the data active = activity change below about -80%; inconclusive = mostly about -51% to -80%
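Neuro2A cells in DMEM with 0.5% FBS, overnight at 37 deg C, given compound at single 50 µM final, then IGF (6 nM final) for 20 min at 37 deg C. Lysed; phospho-Akt Ser473 by HTRF after 24 h, 665/615 ratio.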
Vif-A3G inh: Vif-A3G binding inhibition; Q9HC16; HeLa A3G-eYFP + Vif (tagged APOBEC3G with the HIV-1 protein that degrades it), YFP fluorescence, overnight; Potency, µM (series often up to 46.1 µM), usual class: inhibitors; hit rate 0.076% among 410,000; also: nearly all actives have a fitted effect of over 60% in size
Target sequence (Q9HC16 whole entry, looked up): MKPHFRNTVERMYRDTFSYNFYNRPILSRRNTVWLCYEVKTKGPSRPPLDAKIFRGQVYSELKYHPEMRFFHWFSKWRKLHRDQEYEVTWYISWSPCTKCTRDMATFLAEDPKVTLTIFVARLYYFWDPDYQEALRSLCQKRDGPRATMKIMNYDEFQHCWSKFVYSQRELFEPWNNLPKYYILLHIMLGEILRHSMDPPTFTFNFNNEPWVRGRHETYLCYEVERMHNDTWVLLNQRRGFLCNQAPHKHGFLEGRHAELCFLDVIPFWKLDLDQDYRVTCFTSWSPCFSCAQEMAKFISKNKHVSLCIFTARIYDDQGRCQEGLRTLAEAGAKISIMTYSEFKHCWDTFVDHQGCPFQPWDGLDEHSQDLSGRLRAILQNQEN
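HeLa cells stably expressing Vif and C-terminally eYFP-tagged A3G, seeded overnight at 37 deg C, then exposed to compound by pintool overnight at 37 deg C. Rise in yellow fluorescence (Ex 488/Em 500-530, Acumen) marks blocked Vif-driven A3G degradation.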
TSG101-PTAP inh: blocks PTAP/TSG101 interaction to inhibit HIV-1 budding; Q99816; Fluorescence polarization, FITC-PTAP peptide / Tsg101 binding; Potency, µM (highest dose often 115 µM), usual class: inhibitors; 340,000 tested, under 10 active; AID 493005; active = well fitted inhibition curve with a large enough effect in the main read-out, with a control signal flat, not every such curve was filed as active; inconclusive = small, poorly fitted or top-dose-only effect, or effect the other way, or a change in a side signal; inactive = no such curve, though single readings can be large or run the other way
Target sequence (Q99816 whole entry, looked up): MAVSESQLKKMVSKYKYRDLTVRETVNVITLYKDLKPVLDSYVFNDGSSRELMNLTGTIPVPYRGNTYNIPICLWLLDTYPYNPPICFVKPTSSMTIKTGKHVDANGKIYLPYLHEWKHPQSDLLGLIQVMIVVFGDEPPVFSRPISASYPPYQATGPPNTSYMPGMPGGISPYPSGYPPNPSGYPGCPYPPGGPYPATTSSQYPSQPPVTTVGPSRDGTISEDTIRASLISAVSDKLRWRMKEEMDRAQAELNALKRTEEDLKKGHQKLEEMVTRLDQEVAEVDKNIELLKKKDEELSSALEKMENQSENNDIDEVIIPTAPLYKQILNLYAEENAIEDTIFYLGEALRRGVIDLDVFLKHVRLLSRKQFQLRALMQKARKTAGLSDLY
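Fluorescence anisotropy tracks displacement of a FITC-tagged PTAP peptide (50 nM) from the Tsg101 binding domain (10 uM), following a 20 min room-temperature incubation at pH 7.5.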
Vif-A3F inh: inhibitors of Vif-A3F interaction; HeLa A3F-eYFP + Vif (tagged APOBEC3F with the HIV-1 protein that degrades it), YFP fluorescence increase; Potency, µM (titrated, usually from 46.1 µM); hit rate 0.2% among 390,000; also: nearly all actives have a fitted effect of over 65% in size
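Fluorescence increase (Ex 488/Em 500-530) after overnight compound treatment at 37 deg C flags inhibition of Vif-driven A3F-eYFP loss in stable HeLa A3F-eYFP/Vif cells seeded overnight beforehand.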
Hits are given with their value; - = inactive; ? = inconclusive; . = not tested or not shown. Unless noted, calls follow the shape of the dose curve; as a rule, active = well fitted curve in the direction sought with a large enough effect; inconclusive = small, poorly fitted or top-dose-only effect, or another doubt; inactive = no such curve, though single readings can be large; an effect the other way counts as inactive or inconclusive.

SMILES	S-ASM inh	ALOX12 inh	pAkt inh	Vif-A3G inh	TSG101-PTAP inh	Vif-A3F inh
CC(C)c1noc(-c2cccn3c(CNC(=O)c4nccc5ccccc45)nnc23)n1	.	-	.	.	.	.
Cc1ccc(N/N=C(\C#N)C(N)=S)c(C)c1	-	8.9µM	-	-	-	-
COc1cccc(-c2cncnc2NCCc2c[nH]c3ccc(OC)cc23)c1	.	-	.	.	.	.
O=C(CN1CCCCC1)NN(Cc1ccccc1)c1ccccc1	-	14µM	-	-	-	-
CNc1ncnc2sc(-c3ccccc3)cc12	-	-	-	-	-	-
COc1cc(OC)c(NC(=O)CSCc2cc(=O)n3cccc(C)c3n2)cc1Cl	.	-	.	.	.	.
CCCCn1c(N)c(N(CC(C)C)C(=O)c2ccncc2)c(=O)[nH]c1=O	-	-	-	-	-	-
CC(=O)N1CCC(C(=O)N2CCC3(CC2)NC(=O)N(c2cccc(Cl)c2)N3)CC1	.	1.26µM	.	.	.	.
Cc1cc(=O)n(CC(=O)Nc2cccc(C)c2C)c(N2CCc3ccccc3C2)n1	.	-	.	.	.	.
Cc1ccc(-n2nc3cc(C)c(N)cc3n2)cc1	-	45µM	-	-	-	.
N#C/C(=C/c1ccc(N2CCCCCC2)o1)c1cccc(F)c1	-	?	.	?	?	5µM
C=CCOCCN1C(=O)C2C(c3ccccc3)C=CC(c3ccccc3)C2C1=O (stereo not drawn)	-	?	-	-	-	-
Cc1ccc(/C=C/C(=O)N/N=C/c2ccccc2)cc1	.	-	.	.	.	.
O=C(O)CCSCCC(=O)O	-	-	-106%	-	-	-
Oc1ccc(/C=N/N=C/c2ccc(O)c(O)c2)cc1O	-	1.1µM	-	?	-	-
Cc1ccc(N2C(=O)[C@@H]3[C@H](C2=O)C2CCCN2[C@@H]3C(=O)c2ccccc2)cc1 (stereo partly drawn)	-	45µM	-	?	-	-
O=C(NC1CCCCC1)C1CCCN(C(=O)c2ccc3cc[nH]c3c2)C1 (stereo not drawn)	.	-	.	.	.	.
COC(=O)C1=C(C)N(Cc2ccc(Cl)cc2)C(=S)NC1c1ccc(F)cc1 (stereo not drawn)	.	40µM	.	.	.	.
Cc1c(C)n(Cc2ccncc2)c2ncn3nc(-c4ccncc4)nc3c12	.	-	.	.	.	.
CC(NC(=O)c1ccccc1O)C(C)(C)C (stereo not drawn)	.	-	.	.	.	.
N#Cc1cn(CC(=O)Nc2cccc(Cl)c2Cl)c2ccccc12	.	-	.	.	.	.
COc1ccccc1/C=C/C1=NC(=C\C=C/c2ccccc2)/C(=O)O1	-	45µM	-	-	-	-
N#CC(C(=O)CSc1ccc2c(c1)OCCO2)c1nc(-c2ccccc2)cs1 (stereo not drawn)	.	10µM	.	.	.	.
O=C(NC(=S)Nc1cccc(O)c1)C12CC3CC(CC(C3)C1)C2	.	22µM	-	-	.	-
CCN1C(=O)/C(=C/c2c(C)nn(C)c2C)SC1=S	-	10µM	-	-	-	-
SMILES	S-ASM inh	ALOX12 inh	pAkt inh	Vif-A3G inh	TSG101-PTAP inh	Vif-A3F inh
CCC(NC(=O)C1CC1)c1ccc(C)cc1 (stereo not drawn)	.	5µM	.	.	.	.
CCc1ccc(NC(=O)c2cc(=O)c3cc(C)cc(C)c3o2)cc1	.	-	.	.	.	.
N#Cc1ccc(Oc2ccc(C=O)cc2)cc1C#N	.	-	.	.	.	.
Cc1nn(-c2ccccc2)c(C)c1CN(C)S(=O)(=O)c1ccc(Cl)cc1F	.	-	.	.	.	.
CCCC1CCC(c2ccc(C(=O)Nc3ccc(OC)cc3)cc2)CC1 (stereo not drawn)	.	-	.	.	.	.
Cc1ccc(Cl)cc1N1CCN(C(=S)NCCc2ccccc2)CC1	-	35.5µM	-	-	-	-
O=c1[nH]c(CN2CCN(c3ccccc3)CC2)nc2scc(-c3ccccc3)c12	-	-	-	?	-	22µM
Cc1ccc(NC(=O)c2cc(NC(=O)c3ccco3)ccc2N2CCOCC2)cc1	-	-	-	-	-	-
COc1ccc2cc(CN(C)C(=O)CNC(=O)c3ccccc3F)ccc2c1	.	-	.	.	.	.
Cc1ccc(-c2cc(C(=O)N3CCOCC3)c3ccccc3n2)o1	-	?	-	-	-	-
COc1ccc2[nH]cc(CCNc3ccnc(-c4ccc5c(c4)OCO5)n3)c2c1	.	44.7µM	.	.	.	.
C=CCOc1cccc(C2C(C(=O)c3ccco3)=C(O)C(=O)N2Cc2ccco2)c1 (stereo not drawn)	-	45µM	-	-	-	-
CCC[C@@H]1CN(C(=O)C2(c3ccc(F)cc3)CCOCC2)C[C@H]1N(C)C	.	-	.	.	.	.
COc1cc(OC)cc(-c2nc3ccccc3c(=O)o2)c1	-	-	-99%	-	-	-
CN1CCc2c([nH]c3ccccc23)C12CCN(C(=O)c1ccsc1)CC2	.	-	.	.	.	.
Cc1cccc(NC(=S)N(Cc2ccc(Br)cc2)Cc2ccc(C(=O)O)cc2)c1	-	-	-	-	-	-
O=C(CCSc1nc(Cl)nc2nc[nH]c12)NCc1cccc(Cl)c1	.	-	.	.	.	.
CC(C)(C)C(=O)OCC1CCC[N+]2(C)CCCCC12 (stereo not drawn)	.	28.2µM	.	.	.	.
Cc1nn(-c2ccc3nnc(C)n3n2)c2c1C(c1cccc(OC(F)F)c1)CC(=O)N2 (stereo not drawn)	.	-	.	.	.	.
COc1ccc(C(=O)NNC(=O)c2cccc(S(=O)(=O)N3CCOCC3)c2)cc1	-	-	-	-	-	-
CC(C)(O)[C@@H]1CCC[N+]2(C)CCCC[C@H]12 (stereo partly drawn)	.	-	.	.	.	.
C=CCSc1nc2c(c(=O)[nH]c(=O)n2C)n1CCC	.	-	.	.	.	.
COC(=O)C1=C(C)N(Cc2ccc(Cl)cc2)C(=S)NC1c1ccccc1 (stereo not drawn)	.	40µM	.	.	.	.
COc1ccc(C2CC(c3ccncc3)=NN2c2ccc(S(N)(=O)=O)cc2)cc1 (stereo not drawn)	-	-	-	?	?	11µM
Cn1c(=O)c2c(ncn2CCOCCOc2ccccc2)n(C)c1=O	.	-	.	.	.	.
SMILES	S-ASM inh	ALOX12 inh	pAkt inh	Vif-A3G inh	TSG101-PTAP inh	Vif-A3F inh
Cc1cc(O)cc(C)c1Cl	-	-	-	-	-	-
CCOc1cc(CNc2ccc(N3CCOCC3)cc2)cc(Br)c1OCC	-	32µM	-	-	-	-
Cc1ccc(C)n1C1C(=O)N(Cc2ccc(C(F)(F)F)cc2)c2ccc(F)cc21 (stereo not drawn)	.	25µM	.	.	.	.
C=CCOc1c(Br)cc(CNc2ccc(NC(=O)CCC)cc2)cc1OCC	-	-	-100%	-	-	.
Cc1ccc(NC(=O)Cn2cc(S(=O)(=O)Cc3ccc(F)cc3)c3ccccc32)cc1Cl	.	10µM	.	-	.	-
O=C(/C=C/c1ccco1)OCC(=O)C12CC3CC(CC(C3)C1)C2	.	40µM	.	.	.	.
Cc1cnn(C(=S)NCC2CCCO2)c1 (stereo not drawn)	-	?	-103%	-	-	-
